Assay results published in the supplement of paper PMC11732987, “Enantioselective OTUD7B fragment discovery through chemoproteomics screening and high-throughput optimisation” (Communications Chemistry, 2025).

Assays:
Experiment in all cases: log2 ratio of Biotin-Ahx-Ub-VS probe labelling (fragment/DMSO); higher = less target engagement (more negative = stronger competition), active = hit call of the paper (q ≤ 0.05, log2 ratio ≤ -1)
Settings in all cases: compound concentration: 200 uM; treatment time: 3 h
USP42 = target: T1, USP42 (UniProt Q9H9J4)
T1 sequence (whole entry): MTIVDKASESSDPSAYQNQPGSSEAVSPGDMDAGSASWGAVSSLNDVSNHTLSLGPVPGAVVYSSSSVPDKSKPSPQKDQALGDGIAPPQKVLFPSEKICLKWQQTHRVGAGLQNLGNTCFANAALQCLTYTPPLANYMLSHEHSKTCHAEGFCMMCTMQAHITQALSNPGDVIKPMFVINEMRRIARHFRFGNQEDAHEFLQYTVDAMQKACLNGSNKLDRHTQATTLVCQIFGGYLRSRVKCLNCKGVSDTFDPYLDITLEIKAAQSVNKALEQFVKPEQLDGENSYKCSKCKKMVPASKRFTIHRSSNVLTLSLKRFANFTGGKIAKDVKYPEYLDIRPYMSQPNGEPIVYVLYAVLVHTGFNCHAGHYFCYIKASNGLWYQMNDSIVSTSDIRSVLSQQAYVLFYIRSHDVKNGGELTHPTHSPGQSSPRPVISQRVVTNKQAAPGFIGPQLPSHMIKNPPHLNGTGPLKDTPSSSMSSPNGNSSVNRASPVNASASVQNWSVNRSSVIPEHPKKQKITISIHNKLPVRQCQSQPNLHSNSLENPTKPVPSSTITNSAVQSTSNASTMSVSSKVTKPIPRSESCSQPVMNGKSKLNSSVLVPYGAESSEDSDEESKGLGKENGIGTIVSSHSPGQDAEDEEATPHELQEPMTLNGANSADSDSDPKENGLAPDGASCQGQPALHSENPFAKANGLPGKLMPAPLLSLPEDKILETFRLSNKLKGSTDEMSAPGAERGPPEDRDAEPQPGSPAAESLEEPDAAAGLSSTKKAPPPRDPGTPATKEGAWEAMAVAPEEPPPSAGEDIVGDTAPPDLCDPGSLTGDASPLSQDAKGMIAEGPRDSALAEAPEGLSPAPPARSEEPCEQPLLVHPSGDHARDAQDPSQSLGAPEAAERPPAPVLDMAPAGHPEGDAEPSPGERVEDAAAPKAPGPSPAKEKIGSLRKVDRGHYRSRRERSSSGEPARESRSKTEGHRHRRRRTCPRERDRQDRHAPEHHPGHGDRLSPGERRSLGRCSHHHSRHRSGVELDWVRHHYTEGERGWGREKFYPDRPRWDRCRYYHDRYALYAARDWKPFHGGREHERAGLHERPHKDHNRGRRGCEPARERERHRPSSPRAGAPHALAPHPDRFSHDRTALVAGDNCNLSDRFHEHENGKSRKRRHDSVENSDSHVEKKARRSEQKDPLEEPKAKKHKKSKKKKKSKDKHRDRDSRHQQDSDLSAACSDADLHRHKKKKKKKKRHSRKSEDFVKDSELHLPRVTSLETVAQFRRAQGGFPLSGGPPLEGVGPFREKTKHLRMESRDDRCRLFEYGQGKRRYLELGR
How it was run: (§1)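 Average log2 ratios of fragment over vehicle were obtained by unpaired t-test from global-median-normalised Spectronaut label-free quantities. Proteins with ≥2 unique peptides were included. HEK293T lysate (495 µg per sample) was treated in triplicate with fragment at 200 µM or vehicle for 3 h, then with Biotin-Ahx-Ub-VS at 0.5 µM final for 1 h, and labelled DUBs were NeutrAvidin-enriched and run by diaPASEF LC-MS/MS.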

USP46 = USP46 (UniProt P62068)
How it was run: as §1

USP47 = target: T2, USP47 (UniProt Q96K76)
T2 sequence (whole entry): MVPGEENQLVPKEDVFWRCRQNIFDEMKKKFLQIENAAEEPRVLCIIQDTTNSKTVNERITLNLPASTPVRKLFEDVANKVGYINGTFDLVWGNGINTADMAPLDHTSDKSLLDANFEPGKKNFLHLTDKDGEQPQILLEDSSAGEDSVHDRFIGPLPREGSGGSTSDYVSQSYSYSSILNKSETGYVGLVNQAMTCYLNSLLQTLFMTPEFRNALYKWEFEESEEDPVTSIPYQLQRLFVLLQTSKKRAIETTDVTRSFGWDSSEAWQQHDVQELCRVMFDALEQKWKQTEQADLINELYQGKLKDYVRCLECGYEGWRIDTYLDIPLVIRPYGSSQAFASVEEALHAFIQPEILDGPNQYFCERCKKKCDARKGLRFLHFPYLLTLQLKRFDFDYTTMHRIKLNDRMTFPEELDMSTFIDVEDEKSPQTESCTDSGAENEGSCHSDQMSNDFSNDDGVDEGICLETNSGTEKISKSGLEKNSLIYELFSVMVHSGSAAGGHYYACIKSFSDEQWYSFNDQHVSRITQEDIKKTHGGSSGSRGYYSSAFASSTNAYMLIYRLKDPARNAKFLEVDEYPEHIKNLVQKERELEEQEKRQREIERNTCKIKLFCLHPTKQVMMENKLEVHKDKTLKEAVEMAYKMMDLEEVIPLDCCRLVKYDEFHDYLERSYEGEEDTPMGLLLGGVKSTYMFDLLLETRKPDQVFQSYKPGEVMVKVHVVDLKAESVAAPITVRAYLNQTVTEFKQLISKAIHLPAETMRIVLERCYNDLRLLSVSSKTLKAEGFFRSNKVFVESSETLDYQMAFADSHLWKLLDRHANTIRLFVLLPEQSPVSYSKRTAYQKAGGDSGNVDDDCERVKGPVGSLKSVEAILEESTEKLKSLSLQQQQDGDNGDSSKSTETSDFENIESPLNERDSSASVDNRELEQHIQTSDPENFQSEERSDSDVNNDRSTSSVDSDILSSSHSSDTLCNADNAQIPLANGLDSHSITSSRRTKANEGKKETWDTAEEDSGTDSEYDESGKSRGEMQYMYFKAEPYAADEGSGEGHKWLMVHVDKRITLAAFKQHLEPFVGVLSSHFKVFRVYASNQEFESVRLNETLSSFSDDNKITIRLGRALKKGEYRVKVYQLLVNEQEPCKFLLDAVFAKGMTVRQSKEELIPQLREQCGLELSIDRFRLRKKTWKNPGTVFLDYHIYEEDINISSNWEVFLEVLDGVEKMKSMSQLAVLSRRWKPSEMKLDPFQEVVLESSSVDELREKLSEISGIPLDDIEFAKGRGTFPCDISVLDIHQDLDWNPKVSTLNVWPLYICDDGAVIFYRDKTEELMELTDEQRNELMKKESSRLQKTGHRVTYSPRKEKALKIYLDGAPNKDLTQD
How it was run: as §1

USP48 = target: T3, USP48 (UniProt Q86UV5)
T3 sequence (whole entry): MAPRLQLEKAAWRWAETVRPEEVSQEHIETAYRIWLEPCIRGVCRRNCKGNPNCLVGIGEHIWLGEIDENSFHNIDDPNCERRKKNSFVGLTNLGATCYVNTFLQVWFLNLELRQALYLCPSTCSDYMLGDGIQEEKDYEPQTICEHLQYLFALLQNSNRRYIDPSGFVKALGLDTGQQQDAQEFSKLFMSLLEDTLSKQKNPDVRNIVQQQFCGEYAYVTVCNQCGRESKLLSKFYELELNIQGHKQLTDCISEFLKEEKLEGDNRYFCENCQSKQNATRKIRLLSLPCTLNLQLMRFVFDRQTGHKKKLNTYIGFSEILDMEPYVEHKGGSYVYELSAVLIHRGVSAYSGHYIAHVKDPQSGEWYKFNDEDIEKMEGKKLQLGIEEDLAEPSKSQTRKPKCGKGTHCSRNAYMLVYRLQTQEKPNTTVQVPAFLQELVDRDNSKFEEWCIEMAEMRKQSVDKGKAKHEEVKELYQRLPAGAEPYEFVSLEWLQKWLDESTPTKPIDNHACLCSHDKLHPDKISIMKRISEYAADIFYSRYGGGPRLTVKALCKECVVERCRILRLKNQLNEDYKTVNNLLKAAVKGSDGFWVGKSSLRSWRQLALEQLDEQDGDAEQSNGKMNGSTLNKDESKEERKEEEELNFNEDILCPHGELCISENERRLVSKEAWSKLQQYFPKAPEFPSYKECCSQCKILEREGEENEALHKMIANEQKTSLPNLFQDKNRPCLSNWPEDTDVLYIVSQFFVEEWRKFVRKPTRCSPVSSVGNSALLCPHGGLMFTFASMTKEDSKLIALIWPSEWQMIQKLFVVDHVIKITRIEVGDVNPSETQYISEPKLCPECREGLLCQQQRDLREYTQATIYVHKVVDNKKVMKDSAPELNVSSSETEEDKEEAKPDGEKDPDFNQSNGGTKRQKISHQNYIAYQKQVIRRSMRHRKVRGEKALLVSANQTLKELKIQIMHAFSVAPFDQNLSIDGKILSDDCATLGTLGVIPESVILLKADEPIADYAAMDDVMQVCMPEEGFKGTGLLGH
How it was run: as §1

USP5 = target: T4, USP5 (UniProt P45974)
T4 sequence (whole entry): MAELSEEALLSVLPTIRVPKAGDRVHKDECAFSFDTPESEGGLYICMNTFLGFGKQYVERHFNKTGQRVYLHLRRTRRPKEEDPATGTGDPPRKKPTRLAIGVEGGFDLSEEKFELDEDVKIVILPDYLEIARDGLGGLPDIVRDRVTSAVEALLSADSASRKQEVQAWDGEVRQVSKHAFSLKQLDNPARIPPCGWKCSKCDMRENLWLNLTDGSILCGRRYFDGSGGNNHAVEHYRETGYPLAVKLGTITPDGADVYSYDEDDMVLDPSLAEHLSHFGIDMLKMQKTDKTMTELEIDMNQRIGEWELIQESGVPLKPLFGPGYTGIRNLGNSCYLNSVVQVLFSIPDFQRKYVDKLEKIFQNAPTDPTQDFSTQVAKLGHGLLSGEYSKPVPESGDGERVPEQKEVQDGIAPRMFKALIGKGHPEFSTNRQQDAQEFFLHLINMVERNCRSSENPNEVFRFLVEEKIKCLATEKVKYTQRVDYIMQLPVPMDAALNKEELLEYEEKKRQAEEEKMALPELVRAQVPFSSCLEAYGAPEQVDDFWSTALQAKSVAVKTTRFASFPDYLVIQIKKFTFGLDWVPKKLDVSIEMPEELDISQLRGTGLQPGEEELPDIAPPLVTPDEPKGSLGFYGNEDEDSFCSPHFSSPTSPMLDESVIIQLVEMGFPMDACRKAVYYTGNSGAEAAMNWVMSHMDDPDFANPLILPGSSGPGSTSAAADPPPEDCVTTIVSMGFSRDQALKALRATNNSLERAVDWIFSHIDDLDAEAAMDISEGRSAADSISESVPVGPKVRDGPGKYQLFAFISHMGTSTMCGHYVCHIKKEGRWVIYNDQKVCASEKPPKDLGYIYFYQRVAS
How it was run: as §1

USP54 = USP54 (UniProt Q70EL1)
How it was run: as §1

USP7 = USP7 (UniProt Q93009)
How it was run: as §1

USP8 = target: T5, USP8 (UniProt P40818)
T5 sequence (whole entry): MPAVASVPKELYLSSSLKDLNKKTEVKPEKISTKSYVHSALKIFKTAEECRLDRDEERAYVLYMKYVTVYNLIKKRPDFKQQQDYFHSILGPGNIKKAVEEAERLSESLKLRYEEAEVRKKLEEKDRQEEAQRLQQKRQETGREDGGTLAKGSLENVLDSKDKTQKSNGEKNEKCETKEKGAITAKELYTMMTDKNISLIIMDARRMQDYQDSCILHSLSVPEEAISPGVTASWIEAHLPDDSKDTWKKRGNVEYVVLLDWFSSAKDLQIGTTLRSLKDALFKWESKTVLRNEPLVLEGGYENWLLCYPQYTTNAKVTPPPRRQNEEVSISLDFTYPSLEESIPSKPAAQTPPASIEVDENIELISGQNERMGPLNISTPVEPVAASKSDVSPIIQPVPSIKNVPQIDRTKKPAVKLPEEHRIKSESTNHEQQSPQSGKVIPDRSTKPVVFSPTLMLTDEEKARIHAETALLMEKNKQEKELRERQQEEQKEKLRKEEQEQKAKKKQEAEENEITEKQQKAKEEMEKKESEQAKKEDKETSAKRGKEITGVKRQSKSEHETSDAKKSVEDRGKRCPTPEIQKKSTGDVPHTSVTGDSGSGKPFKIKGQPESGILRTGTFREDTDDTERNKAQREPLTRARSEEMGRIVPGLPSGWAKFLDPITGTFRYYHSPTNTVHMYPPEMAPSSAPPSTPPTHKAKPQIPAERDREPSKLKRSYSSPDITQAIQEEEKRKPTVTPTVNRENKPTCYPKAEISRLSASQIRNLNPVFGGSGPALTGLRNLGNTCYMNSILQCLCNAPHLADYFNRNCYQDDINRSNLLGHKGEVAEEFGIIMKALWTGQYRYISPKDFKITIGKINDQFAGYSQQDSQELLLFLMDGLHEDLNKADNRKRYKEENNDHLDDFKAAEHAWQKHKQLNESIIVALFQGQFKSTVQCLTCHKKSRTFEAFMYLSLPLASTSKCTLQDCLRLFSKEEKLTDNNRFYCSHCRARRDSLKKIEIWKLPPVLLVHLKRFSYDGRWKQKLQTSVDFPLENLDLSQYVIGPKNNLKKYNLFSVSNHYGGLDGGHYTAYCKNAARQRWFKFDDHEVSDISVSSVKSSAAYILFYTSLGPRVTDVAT
How it was run: as §1

USP9X = USP9X (UniProt Q93008)
How it was run: as §1

UniProt O00487 = target: UniProt O00487
How it was run: as §1

Measured: log2 ratio of Biotin-Ahx-Ub-VS probe labelling

UniProt O00487, sequence (O00487 whole entry): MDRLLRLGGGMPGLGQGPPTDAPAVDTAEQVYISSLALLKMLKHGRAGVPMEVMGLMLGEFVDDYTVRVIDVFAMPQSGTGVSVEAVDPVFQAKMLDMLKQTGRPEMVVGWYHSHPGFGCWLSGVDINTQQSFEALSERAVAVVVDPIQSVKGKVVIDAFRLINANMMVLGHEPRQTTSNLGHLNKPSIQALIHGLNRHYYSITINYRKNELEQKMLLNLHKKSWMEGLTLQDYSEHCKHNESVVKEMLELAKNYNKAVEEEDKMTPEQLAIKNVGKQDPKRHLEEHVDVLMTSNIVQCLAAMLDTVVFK
USP9X, sequence (Q93008 whole entry): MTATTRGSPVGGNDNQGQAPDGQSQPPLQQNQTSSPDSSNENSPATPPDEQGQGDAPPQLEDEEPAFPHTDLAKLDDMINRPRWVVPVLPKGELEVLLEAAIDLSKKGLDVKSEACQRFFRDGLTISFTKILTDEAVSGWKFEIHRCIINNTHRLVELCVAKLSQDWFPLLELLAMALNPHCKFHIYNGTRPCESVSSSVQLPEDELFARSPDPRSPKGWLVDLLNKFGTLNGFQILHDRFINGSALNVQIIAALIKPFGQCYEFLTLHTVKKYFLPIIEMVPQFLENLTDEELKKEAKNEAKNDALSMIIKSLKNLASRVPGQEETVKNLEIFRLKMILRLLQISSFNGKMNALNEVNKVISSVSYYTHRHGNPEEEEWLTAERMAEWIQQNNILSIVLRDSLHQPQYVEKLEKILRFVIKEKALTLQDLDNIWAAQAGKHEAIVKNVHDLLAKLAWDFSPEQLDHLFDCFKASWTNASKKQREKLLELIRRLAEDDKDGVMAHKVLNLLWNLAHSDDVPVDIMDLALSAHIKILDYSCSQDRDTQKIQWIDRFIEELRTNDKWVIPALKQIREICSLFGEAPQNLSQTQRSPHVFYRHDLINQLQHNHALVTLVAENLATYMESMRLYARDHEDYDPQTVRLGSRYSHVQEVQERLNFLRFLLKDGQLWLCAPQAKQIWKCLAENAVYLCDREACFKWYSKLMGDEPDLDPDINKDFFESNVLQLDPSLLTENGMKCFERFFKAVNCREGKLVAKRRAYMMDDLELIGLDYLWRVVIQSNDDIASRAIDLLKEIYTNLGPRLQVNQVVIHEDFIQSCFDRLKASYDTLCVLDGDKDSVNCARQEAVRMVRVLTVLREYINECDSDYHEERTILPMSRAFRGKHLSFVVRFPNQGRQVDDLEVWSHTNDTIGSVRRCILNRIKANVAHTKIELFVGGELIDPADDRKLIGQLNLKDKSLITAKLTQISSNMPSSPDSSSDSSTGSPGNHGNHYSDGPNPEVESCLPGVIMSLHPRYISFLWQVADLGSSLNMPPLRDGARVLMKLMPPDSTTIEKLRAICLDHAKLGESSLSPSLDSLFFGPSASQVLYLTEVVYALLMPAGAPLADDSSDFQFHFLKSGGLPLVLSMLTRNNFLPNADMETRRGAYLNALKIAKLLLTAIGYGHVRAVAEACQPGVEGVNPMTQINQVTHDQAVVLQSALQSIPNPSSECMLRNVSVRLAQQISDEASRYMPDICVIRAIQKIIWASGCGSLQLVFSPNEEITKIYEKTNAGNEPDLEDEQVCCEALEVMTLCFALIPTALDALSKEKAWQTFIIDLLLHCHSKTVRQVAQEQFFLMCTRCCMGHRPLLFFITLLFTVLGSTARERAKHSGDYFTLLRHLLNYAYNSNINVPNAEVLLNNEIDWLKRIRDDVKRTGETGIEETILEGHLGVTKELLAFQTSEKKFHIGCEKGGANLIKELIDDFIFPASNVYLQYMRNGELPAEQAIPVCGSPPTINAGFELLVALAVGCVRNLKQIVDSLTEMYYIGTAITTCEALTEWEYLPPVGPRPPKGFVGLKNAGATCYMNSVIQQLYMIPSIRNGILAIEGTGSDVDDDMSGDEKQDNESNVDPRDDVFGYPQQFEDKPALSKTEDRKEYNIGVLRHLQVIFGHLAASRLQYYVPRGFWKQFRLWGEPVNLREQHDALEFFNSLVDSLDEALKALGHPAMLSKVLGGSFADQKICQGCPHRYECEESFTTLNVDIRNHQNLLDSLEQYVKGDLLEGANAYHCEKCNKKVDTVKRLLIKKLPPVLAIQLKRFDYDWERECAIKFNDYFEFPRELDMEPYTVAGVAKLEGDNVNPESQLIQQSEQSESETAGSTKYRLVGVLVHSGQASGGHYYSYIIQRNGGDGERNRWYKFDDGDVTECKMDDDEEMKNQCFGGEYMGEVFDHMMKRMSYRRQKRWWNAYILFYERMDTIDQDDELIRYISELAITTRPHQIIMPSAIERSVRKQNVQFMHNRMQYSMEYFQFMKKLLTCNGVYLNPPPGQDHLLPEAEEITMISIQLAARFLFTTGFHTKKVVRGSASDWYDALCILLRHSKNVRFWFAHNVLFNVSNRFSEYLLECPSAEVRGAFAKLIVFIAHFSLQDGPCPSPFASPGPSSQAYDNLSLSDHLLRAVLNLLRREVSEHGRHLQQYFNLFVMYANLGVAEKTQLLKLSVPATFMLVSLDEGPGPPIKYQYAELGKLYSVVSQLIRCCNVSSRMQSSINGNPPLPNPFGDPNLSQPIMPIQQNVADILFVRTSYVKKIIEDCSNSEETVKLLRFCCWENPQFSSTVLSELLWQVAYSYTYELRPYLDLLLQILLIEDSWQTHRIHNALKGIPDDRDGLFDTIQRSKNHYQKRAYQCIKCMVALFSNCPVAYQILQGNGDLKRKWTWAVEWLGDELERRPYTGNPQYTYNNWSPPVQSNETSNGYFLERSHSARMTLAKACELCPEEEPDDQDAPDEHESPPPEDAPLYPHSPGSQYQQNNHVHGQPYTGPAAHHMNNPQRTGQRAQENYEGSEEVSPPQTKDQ
USP46, sequence (P62068 whole entry): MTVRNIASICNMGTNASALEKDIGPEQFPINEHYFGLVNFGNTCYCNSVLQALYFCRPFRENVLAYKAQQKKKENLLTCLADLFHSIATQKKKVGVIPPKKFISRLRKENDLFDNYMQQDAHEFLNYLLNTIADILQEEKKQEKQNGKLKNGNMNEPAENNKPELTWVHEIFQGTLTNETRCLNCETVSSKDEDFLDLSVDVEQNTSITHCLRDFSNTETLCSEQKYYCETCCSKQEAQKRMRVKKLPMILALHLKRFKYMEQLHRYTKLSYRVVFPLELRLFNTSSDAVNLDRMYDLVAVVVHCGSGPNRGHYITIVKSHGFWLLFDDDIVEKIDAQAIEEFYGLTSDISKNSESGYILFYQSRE
USP54, sequence (Q70EL1 whole entry): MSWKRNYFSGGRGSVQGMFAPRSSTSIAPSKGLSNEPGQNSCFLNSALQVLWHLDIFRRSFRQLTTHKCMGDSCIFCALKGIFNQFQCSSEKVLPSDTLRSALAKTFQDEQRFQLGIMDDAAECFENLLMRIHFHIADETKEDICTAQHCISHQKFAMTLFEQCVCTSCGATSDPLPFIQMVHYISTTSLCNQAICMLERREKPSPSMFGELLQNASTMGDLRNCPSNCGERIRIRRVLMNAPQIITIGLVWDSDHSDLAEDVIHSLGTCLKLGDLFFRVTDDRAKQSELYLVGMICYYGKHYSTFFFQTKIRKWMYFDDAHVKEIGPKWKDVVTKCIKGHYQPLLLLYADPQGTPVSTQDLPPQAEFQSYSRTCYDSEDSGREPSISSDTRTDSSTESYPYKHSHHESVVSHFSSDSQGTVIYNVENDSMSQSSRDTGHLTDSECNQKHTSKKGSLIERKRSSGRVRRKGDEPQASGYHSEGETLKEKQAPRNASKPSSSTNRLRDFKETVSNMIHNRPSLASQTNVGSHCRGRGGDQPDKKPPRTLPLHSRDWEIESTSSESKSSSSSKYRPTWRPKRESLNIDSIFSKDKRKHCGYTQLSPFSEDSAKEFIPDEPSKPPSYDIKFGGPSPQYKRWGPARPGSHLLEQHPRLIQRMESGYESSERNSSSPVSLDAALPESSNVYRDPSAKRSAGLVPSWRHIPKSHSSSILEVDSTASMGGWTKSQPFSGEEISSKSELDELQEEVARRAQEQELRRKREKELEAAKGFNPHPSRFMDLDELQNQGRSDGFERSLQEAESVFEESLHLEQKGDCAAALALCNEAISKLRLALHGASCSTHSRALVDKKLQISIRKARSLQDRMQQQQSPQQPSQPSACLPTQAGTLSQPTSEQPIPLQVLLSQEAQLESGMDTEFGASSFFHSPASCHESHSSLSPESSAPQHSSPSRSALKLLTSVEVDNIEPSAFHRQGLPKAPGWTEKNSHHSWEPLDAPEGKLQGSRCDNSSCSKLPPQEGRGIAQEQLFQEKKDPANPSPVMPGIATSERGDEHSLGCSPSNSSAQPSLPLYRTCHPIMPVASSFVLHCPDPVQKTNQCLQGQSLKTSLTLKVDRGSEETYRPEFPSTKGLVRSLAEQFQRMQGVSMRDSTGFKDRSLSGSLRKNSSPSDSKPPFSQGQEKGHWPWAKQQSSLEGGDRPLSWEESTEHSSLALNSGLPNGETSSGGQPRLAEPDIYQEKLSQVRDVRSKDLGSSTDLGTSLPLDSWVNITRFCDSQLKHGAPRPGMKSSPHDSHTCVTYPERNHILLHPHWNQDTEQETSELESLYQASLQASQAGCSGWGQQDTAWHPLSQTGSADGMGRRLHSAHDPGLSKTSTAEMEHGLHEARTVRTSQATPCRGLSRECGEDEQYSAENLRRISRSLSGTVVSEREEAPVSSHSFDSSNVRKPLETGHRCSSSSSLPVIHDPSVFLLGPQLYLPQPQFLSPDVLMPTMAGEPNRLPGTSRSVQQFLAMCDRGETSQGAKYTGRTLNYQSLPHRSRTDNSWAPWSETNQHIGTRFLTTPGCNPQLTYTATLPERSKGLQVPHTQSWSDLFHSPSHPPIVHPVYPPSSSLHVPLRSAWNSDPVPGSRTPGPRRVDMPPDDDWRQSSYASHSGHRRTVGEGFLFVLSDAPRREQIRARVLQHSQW

Cl.O=C(CCl)N1CCn2ncc(O)c2C1
inactive: USP42 -0.139 | USP46 -0.686 | USP47 -0.0187 | USP48 -0.559 | USP5 0.0938 | USP54 0.44 | USP7 -0.81 | USP8 -0.577 | USP9X -0.396 | UniProt O00487 -0.395
